Pf Dd2 inh = inhibitors of Plasmodium falciparum Dd2 growth. P. falciparum Dd2 growth, SYBR Green, 72 h. Potency, µM (highest dose often 28.9 µM), usual class: inhibitors. hit rate 4.3% among 120,000. AID 1347417; active means well fitted inhibition curve with a large enough effect; further: nearly all actives have a fitted effect of over 65% in size
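Infected erythrocytes (Dd2, 0.3% parasitemia, 2.5% hematocrit final) are added to compound in RPMI-1640/Albumax II medium, grown 72 h at 37C in low oxygen, then lysed with saponin/Triton-X containing SYBR Green and read by fluorescence.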
Numbers stand for hits; [ ] = dose if it differs, or a comment. The entries come from a sample that favours hits as a whole.

Results for Cn1nc(C2CCN(C(=O)c3ccoc3)CC2)c2c1CCOC2 ?
Pf Dd2 inh: inactive[5.79 µM]

What do the screens show for `Cn1cnnc1CC1CCN(C(=O)c2cn3cc(Cl)ccc3n2)CC1`?
Pf Dd2 inh: inactive

Results for O=C(c1ccc(Cl)cc1)N1CC2(CCN(C3CCCCC3)CC2)Cc2ccccc21 ?
Pf Dd2 inh: 7.1µM

Results for CCc1ccccc1NC(=O)CSc1nc(-c2cccc(Cl)c2)nc2c1Cc1c(CO)cnc(C)c1O2 ?
Pf Dd2 inh: inactive

How did Cc1ccc(CN2C(=O)C3(c4ccccc42)N(c2ccc(C)c(Cl)c2)C(=O)CS3(=O)=O)cc1 (stereo not given) do in these assays?
Pf Dd2 inh: inactive

How did O=C1NCCCc2[nH]c(-c3cnn(-c4cccc(F)c4)c3)nc21 do in these assays?
Pf Dd2 inh: inactive

What do the screens show for `O=C1CC(c2ccccc2)N(S(=O)(=O)c2cccs2)CCCCCN1` (stereo not given)?
Pf Dd2 inh: inactive

How did Cc1ccc(-c2nnc(Nc3ccc(Cl)c(Cl)c3)c3ccccc23)cc1S(=O)(=O)N(C)C do in these assays?
Pf Dd2 inh: 10µM

Results for COCc1nc2nc(-c3ccccc3)c(-c3ccc(O)c(F)c3)cc2n1C ?
Pf Dd2 inh: inactive

Results for COc1ccc(-c2cc(C[C@H]3CNCC[C@H]3CC(=O)NCc3ccccc3OC)no2)cc1 ?
Pf Dd2 inh: 10µM

How did CCOC(=O)c1c(NC(=O)COc2ccc(OC)cc2)sc(C(=O)N(CC)CC)c1C do in these assays?
Pf Dd2 inh: 11µM

What do the screens show for `O=S(=O)(c1cccs1)N1CCC(c2nc(CCOc3ccc(F)cc3)no2)C1` (stereo not given)?
Pf Dd2 inh: inactive

Results for Cc1cc(C)c2nonc2c1S(=O)(=O)N1C[C@@H](N(C)C)[C@H](C(C)C)C1 ?
Pf Dd2 inh: 11µM

Results for CCc1ccccc1N1CC(c2nc3ccccc3n2Cc2cccc(C)c2)CC1=O (stereo not given) ?
Pf Dd2 inh: inactive

Results for Cc1ccc(Nc2c(-c3ccsc3)nc3c(C)cccn23)cc1 ?
Pf Dd2 inh: inactive

Results for Cc1cnc(C(=O)N[C@@H]2CCC[C@@H]2C(=O)NCCc2cccs2)cn1 ?
Pf Dd2 inh: inactive

Results for CC(C)C(=O)N1CC(Oc2ccccc2-c2nc(C3CC3)no2)C1 ?
Pf Dd2 inh: inactive

Results for O=C(CC1CCCC1)NC1CCCN(c2cc(N3CCCC3)ncn2)C1 (stereo not given) ?
Pf Dd2 inh: inactive[5.79 µM]

How did O=C(c1ccc(F)cc1)N1CCC(C(=O)O)(c2ccccc2)CC1 do in these assays?
Pf Dd2 inh: inactive

Results for O=C(c1ccc2c(c1)CCN2S(=O)(=O)c1ccccc1)N1CCN(c2ccccc2F)CC1 ?
Pf Dd2 inh: inactive

How did Cc1ccc(CNC(=O)c2ccc3nc(N4CCCCC4)sc3c2)cc1 do in these assays?
Pf Dd2 inh: inactive

Results for CN(Cc1ccccc1)Cc1ccccc1OCC(O)CN1CCCCC1 (stereo not given) ?
Pf Dd2 inh: 0.794µM

How did CCCCN(C)CCCNC(=O)c1ccc2nc(N3CCCCC3)sc2c1 do in these assays?
Pf Dd2 inh: 8.9µM

How did CCN(CC)CCNc1nc(C)nc2c1c(C)nn2C do in these assays?
Pf Dd2 inh: inactive

How did COc1ccc(C)nc1-c1cnc2ccccc2c1 do in these assays?
Pf Dd2 inh: inactive

What do the screens show for `CS(=O)(=O)N1CC[C@@H]2C(=O)NCCCCCCN(Cc3ccncc3)[C@@H]2C1`?
Pf Dd2 inh: inactive

How did COCCOc1cc(C)c2c(c1C)C[C@H]([C@H](C)C(=O)NC1CCCC1)CC2 do in these assays?
Pf Dd2 inh: inactive

How did CC(C)n1ccnc1CN1CCc2onc(-c3ccc(Cl)cc3)c2C1 do in these assays?
Pf Dd2 inh: 13µM

Results for CCOC(=O)c1ccc(NC(=O)CC2Nc3cccc4cccc(c34)NC2=O)cc1 (stereo not given) ?
Pf Dd2 inh: 10µM

What do the screens show for `C=CCc1ccccc1OCCN(C)Cc1ccc(S(C)(=O)=O)cc1`?
Pf Dd2 inh: inactive

Results for NC(=O)CN1CCCC(c2nc(-c3cn4ccccc4n3)no2)C1 (stereo not given) ?
Pf Dd2 inh: inactive

How did O=C(Nc1ccc(Oc2ccccc2)cc1)N[C@H]1CO[C@H]2[C@@H]1OC[C@@H]2Nc1nccc(-c2cccc(F)c2)n1 do in these assays?
Pf Dd2 inh: inactive

What do the screens show for `Cc1ccc(C(C(=O)NCc2cc(=O)[nH]cn2)N(C)C)cc1` (stereo not given)?
Pf Dd2 inh: inactive

What do the screens show for `CCOC(=O)C1CCCN(C(=O)Cn2ncc3c(C)n(Cc4ccc(Cl)cc4)c(C)c3c2=O)C1` (stereo not given)?
Pf Dd2 inh: inactive

Results for CCc1nc(-c2c3n(c(=O)n(CC(N)=O)c2=O)CCCCC3)no1 ?
Pf Dd2 inh: inactive

Results for Cn1ncc(CN2CCc3nc(-c4ccc(F)cc4F)[nH]c3C2)c1C1CC1 ?
Pf Dd2 inh: 11µM

What do the screens show for `Cc1ccccc1-c1nc2cnccn2c1NCCC(=O)NC1CCCCC1`?
Pf Dd2 inh: inactive

Results for COc1cccc(CN2C(=O)C3(SCC(=O)N3c3ccc(F)cc3)c3ccccc32)c1 (stereo not given) ?
Pf Dd2 inh: inactive

How did Cc1cn2nc(C(=O)N3CCC(NC(=O)c4ccccc4Cl)CC3)cc2c(=O)[nH]1 do in these assays?
Pf Dd2 inh: inactive

What do the screens show for `CCOc1ccc(C(=O)Nc2ccc(-n3nncc3-c3ccc(OC)cc3)cc2)cc1`?
Pf Dd2 inh: inactive

What do the screens show for `COc1ccc(-c2noc(-c3ccc(N4CCN(c5ccccc5)CC4)c([N+](=O)[O-])c3)n2)cc1`?
Pf Dd2 inh: inactive

Results for CC1=C[C@@H](CN(CC2CC2)CC2CC2)[C@H](C(C)C)C[C@H]1Cc1nc2ccncc2[nH]1 ?
Pf Dd2 inh: inactive

Results for CN1CCN(C(=O)C2(N(C)CCc3ccccc3)Cc3ccccc3C2)CC1 ?
Pf Dd2 inh: 1µM

Results for CCOc1ccc(C(=O)Nc2ccc(S(=O)(=O)Nc3nc(C)cc(C)n3)cc2)cc1OC ?
Pf Dd2 inh: inactive

How did CN1CC2(CCCN(C(=O)CCc3ccccc3Cl)CC2)OC1=O (stereo not given) do in these assays?
Pf Dd2 inh: inactive

How did O=C(NCCCN1CCCc2ccccc21)c1cccnc1N1CC2CC(C1)[C@H]1CCCC(=O)N1C2 (stereo not given in full) do in these assays?
Pf Dd2 inh: inactive

How did CCn1cc(CN2CCN(C(=O)c3ccc4[nH]ccc4c3)CC2)ccc1=O do in these assays?
Pf Dd2 inh: inactive

Results for CCCNS(=O)(=O)c1cc(-c2nn3c(C)nnc3c3ccccc23)ccc1C ?
Pf Dd2 inh: inactive

Results for COc1cccc(NC(=O)CSC2=Nc3ccccc3C3=NC(CC(=O)NCc4cccs4)C(=O)N23)c1 (stereo not given) ?
Pf Dd2 inh: inactive

How did Cc1cc(=O)n2[nH]c(CC(=O)N3CC[C@@](O)(C4CCOCC4)[C@H](C)C3)nc2n1 do in these assays?
Pf Dd2 inh: inactive

How did COc1ccc(N2CCN(C(=O)c3ccc4c(c3)N(Cc3cc(C)ccc3C)C(=O)c3ccccc3S4=O)CC2)cc1 (stereo not given) do in these assays?
Pf Dd2 inh: inactive

Results for CCn1ccc(C(=O)N2CC[C@H](c3nc(C)no3)[C@H](NC(=O)C3CC3)C2)n1 ?
Pf Dd2 inh: inactive[5.79 µM]

Results for COC[C@@H]1CN(C(=O)c2c(C)noc2C)C[C@H]1c1ccncc1 ?
Pf Dd2 inh: inactive

What do the screens show for `Cc1ccc(N2C(=O)c3n[nH]c(C)c3C2c2ccccc2Cl)cc1` (stereo not given)?
Pf Dd2 inh: inactive

Results for c1ccc(-c2cnc3n[nH]c(-c4ccc5c(c4)OCO5)c3n2)cc1 ?
Pf Dd2 inh: inactive

Results for CC(=O)N1CCC(Cc2ncc(C)n2C(C)C)C1 (stereo not given) ?
Pf Dd2 inh: inactive

Assay outcomes deposited in PubChem BioAssay by National Center for Advancing Translational Sciences (NCATS).
